# Results as given in paper PMC7862700, “An all-to-all approach to the identification of sequence-specific readers for epigenetic DNA modifications on cytosine”.
# Columns and labels:
# Assay in all cases: DAPPL (digital affinity profiling via proximity ligation, sequencing); 10 mM Tris-HCl pH 7.5, 50 mM NaCl, 1 mM DTT, 4% glycerol, room temperature, 30 min; GST-TFs on glutathione beads, 16-mer random dsDNA library, 0.1% formaldehyde crosslink after washing; high values mean tight binding
# FEV = biological target: T1, FEV (Homo sapiens, UniProt Q99581 1-238); conditions: protein: recombinant; tags: N-terminal GST; dsDNA, one strand shown
# T1 sequence: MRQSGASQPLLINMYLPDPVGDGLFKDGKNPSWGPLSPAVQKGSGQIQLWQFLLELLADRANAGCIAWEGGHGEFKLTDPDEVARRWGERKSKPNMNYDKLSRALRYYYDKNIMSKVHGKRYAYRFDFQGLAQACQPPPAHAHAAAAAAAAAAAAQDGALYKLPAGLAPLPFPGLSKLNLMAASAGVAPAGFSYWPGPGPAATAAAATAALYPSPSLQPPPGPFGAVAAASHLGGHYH
# Summary of the method: (§1)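 Binding signal is each hexamer's read frequency for a factor divided by its frequency in the tag-only sample. The factors were GST-fused human transcription factors from yeast, captured on glutathione beads, DNA-barcoded and pooled with that sample. Pools were incubated with 200 nmole of a random double-stranded 16-mer DNA library in Tris/NaCl/DTT/glycerol buffer at room temperature for 30 min, then washed, crosslinked with 0.1% formaldehyde, proximity-ligated with BsaI/T4 ligase (1 h, 37 °C), PCR-amplified and sequenced on an Illumina NextSeq500.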
# ETV5 = ETV5 (Homo sapiens, UniProt P41161 1-510); conditions: protein: recombinant; tags: N-terminal GST; dsDNA, one strand shown
# Summary of the method: as §1
# HSF1 = HSF1 (Homo sapiens, UniProt Q00613 1-529); conditions: protein: recombinant; tags: N-terminal GST; chain copies: 3; dsDNA, one strand shown
# Summary of the method: as §1
# SPIC = biological target: T2, SPIC (Homo sapiens, UniProt Q8N5J4 1-248); conditions: protein: recombinant; tags: N-terminal GST; dsDNA, one strand shown
# T2 sequence: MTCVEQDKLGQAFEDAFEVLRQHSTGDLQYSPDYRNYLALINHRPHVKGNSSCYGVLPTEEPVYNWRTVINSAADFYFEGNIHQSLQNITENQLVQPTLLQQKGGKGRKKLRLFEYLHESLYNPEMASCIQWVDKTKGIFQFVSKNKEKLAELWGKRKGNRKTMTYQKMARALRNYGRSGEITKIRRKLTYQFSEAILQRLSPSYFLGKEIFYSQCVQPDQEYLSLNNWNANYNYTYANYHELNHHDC
# Summary of the method: as §1
# ELF4 = ELF4 (Homo sapiens, UniProt Q99607 1-663); conditions: protein: recombinant; tags: N-terminal GST; dsDNA, one strand shown
# Summary of the method: as §1
# ELK4 = biological target: T3, ELK4 (Homo sapiens, UniProt P28324-2 1-405); conditions: protein: recombinant; tags: N-terminal GST; dsDNA, one strand shown
# T3 sequence: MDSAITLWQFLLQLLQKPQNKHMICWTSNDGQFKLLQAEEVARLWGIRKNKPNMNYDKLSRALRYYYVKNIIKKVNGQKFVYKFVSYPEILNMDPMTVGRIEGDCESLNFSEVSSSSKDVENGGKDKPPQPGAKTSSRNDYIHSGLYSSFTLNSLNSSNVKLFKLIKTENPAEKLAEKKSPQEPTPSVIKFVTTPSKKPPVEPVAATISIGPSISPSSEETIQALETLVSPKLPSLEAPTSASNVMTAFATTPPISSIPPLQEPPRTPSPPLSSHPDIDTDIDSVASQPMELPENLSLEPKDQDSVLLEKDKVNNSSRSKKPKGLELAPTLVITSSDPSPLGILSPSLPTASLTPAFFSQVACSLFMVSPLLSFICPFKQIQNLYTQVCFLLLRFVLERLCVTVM
# Summary of the method: as §1
# ETV2 = biological target: T4, ETV2 (Homo sapiens, UniProt O00321 1-342); conditions: protein: recombinant; tags: N-terminal GST; dsDNA, one strand shown
# T4 sequence: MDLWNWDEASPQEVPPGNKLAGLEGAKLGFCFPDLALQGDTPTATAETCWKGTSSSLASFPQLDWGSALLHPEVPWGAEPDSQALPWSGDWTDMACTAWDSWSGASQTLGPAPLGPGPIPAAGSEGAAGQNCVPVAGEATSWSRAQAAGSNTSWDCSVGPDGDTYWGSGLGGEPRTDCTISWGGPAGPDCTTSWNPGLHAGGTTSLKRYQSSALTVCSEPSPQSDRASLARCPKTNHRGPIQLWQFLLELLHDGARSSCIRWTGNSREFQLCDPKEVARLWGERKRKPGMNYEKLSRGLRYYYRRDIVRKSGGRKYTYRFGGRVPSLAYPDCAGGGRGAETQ
# Summary of the method: as §1
# ELF3 = biological target: T5, ELF3 (Homo sapiens, UniProt P78545 1-371); conditions: protein: recombinant; tags: N-terminal GST; dsDNA, one strand shown
# T5 sequence: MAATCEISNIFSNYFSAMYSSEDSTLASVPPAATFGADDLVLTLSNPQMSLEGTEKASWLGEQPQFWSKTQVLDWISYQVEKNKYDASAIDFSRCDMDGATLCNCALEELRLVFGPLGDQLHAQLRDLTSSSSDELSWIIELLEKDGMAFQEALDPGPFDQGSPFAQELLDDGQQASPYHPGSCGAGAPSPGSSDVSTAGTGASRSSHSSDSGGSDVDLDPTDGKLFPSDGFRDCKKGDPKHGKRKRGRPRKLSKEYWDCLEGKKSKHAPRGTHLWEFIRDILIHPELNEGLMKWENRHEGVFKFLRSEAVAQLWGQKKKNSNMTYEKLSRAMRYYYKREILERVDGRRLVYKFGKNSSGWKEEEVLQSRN
# Summary of the method: as §1
# CRX = CRX (Homo sapiens, UniProt O43186 1-299); conditions: protein: recombinant; tags: N-terminal GST; dsDNA, one strand shown
# Summary of the method: as §1
# ETV1 = ETV1 (Homo sapiens, UniProt P50549 1-477); conditions: protein: recombinant; tags: N-terminal GST; dsDNA, one strand shown
# Summary of the method: as §1
# ERF = biological target: T6, ERF (Homo sapiens, UniProt P50548 1-548); conditions: protein: recombinant; tags: N-terminal GST; dsDNA, one strand shown
# T6 sequence: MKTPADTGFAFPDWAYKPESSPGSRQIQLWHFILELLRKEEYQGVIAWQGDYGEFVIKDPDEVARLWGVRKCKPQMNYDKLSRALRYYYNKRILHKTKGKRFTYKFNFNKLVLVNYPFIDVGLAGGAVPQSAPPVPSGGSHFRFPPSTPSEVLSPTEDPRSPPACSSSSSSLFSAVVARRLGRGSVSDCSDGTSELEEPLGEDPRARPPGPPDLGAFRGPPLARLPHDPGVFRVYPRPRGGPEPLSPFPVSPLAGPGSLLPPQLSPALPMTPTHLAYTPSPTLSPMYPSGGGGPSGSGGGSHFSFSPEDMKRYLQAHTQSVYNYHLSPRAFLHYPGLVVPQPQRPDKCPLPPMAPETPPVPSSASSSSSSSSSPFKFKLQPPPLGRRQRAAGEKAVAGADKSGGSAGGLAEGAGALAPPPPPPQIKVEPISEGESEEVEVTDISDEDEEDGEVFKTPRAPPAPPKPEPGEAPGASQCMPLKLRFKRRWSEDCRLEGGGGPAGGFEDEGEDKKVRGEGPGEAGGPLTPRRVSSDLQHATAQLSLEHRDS
# Summary of the method: as §1
# ETV3L = biological target: T7, ETV3L (Homo sapiens, UniProt Q6ZN32 1-361); conditions: protein: recombinant; tags: N-terminal GST; dsDNA, one strand shown
# T7 sequence: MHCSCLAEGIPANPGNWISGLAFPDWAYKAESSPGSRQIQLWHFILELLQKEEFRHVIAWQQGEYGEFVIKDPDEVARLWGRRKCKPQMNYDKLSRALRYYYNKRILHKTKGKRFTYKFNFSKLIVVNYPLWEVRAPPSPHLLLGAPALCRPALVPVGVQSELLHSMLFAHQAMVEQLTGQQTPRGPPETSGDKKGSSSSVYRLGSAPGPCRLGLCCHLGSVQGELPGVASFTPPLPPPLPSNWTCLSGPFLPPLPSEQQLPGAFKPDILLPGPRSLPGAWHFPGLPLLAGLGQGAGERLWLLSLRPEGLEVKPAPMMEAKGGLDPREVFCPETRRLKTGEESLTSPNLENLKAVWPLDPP
# Summary of the method: as §1
# ETS2 = biological target: T8, ETS2 (Homo sapiens, UniProt P15036 1-469); conditions: protein: recombinant; tags: N-terminal GST; dsDNA, one strand shown
# T8 sequence: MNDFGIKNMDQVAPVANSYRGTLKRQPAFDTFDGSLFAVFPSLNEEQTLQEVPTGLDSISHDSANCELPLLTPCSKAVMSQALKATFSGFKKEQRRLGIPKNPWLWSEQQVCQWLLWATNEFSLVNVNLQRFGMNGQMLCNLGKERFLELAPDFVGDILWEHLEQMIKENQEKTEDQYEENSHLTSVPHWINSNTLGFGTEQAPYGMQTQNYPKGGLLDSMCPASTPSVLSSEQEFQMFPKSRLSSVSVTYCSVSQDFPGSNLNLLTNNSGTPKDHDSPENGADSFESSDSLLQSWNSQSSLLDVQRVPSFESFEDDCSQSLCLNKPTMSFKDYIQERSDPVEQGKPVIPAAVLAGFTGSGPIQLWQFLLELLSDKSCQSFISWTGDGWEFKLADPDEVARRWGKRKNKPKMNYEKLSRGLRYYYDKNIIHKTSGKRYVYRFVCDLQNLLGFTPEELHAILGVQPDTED
# Summary of the method: as §1
# SPDEF = biological target: T9, SPDEF (Homo sapiens, UniProt O95238 1-335); conditions: protein: recombinant; tags: N-terminal GST; dsDNA, one strand shown
# T9 sequence: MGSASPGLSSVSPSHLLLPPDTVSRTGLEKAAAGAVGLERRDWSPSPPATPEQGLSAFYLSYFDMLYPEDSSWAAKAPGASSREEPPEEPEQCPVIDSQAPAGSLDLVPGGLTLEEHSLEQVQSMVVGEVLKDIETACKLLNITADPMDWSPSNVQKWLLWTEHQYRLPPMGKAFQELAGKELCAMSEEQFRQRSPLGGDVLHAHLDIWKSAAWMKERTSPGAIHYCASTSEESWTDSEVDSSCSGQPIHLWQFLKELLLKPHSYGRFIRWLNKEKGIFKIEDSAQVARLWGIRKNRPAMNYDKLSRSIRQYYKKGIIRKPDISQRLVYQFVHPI
# Summary of the method: as §1
# ETV7 = biological target: T10, ETV7 (Homo sapiens, UniProt Q9Y603 1-341); conditions: protein: recombinant; tags: N-terminal GST; dsDNA, one strand shown
# T10 sequence: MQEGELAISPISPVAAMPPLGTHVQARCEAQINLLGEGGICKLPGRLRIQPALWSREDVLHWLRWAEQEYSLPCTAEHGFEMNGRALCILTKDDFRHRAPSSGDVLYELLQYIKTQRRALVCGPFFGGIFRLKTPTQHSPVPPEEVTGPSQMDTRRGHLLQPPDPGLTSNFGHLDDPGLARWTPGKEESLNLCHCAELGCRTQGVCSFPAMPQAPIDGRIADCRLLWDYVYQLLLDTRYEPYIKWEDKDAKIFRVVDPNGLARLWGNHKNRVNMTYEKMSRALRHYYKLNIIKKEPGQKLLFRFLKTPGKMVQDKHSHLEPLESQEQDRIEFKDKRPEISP
# Summary of the method: as §1
# ELF5 = biological target: T11, ELF5 (Homo sapiens, UniProt Q9UKW6-2 1-255); conditions: protein: recombinant; tags: N-terminal GST; dsDNA, one strand shown
# T11 sequence: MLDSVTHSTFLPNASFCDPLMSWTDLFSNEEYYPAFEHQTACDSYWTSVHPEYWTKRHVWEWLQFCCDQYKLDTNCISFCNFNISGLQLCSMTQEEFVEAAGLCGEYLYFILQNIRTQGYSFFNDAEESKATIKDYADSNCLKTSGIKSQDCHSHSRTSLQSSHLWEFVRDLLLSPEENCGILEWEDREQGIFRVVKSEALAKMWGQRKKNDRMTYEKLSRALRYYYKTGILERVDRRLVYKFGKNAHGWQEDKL
# Summary of the method: as §1
# ETV3 = biological target: T12, ETV3 (Homo sapiens, UniProt P41162-2 1-143); conditions: protein: recombinant; tags: N-terminal GST; dsDNA, one strand shown
# T12 sequence: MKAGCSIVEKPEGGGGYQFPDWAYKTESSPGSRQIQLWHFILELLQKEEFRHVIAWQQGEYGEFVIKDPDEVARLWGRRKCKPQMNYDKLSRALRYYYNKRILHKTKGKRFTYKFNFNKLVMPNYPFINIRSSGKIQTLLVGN
# Summary of the method: as §1
# ETV6 = ETV6 (Homo sapiens, UniProt P41212 1-452); conditions: protein: recombinant; tags: N-terminal GST; dsDNA, one strand shown
# Summary of the method: as §1
# Chain of ETV6 (P41212 whole entry): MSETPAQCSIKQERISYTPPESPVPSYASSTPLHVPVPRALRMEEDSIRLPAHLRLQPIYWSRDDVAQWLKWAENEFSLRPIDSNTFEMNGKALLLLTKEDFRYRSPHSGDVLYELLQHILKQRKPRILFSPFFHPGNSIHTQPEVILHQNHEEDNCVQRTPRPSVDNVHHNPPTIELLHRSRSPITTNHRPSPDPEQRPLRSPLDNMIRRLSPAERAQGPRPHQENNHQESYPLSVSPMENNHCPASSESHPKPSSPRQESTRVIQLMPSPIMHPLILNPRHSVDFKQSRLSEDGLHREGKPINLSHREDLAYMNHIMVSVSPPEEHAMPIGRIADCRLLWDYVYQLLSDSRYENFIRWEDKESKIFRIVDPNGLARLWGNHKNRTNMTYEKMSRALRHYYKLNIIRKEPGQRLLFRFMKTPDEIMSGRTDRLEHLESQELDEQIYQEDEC
# Chain of ELF4 (Q99607 whole entry): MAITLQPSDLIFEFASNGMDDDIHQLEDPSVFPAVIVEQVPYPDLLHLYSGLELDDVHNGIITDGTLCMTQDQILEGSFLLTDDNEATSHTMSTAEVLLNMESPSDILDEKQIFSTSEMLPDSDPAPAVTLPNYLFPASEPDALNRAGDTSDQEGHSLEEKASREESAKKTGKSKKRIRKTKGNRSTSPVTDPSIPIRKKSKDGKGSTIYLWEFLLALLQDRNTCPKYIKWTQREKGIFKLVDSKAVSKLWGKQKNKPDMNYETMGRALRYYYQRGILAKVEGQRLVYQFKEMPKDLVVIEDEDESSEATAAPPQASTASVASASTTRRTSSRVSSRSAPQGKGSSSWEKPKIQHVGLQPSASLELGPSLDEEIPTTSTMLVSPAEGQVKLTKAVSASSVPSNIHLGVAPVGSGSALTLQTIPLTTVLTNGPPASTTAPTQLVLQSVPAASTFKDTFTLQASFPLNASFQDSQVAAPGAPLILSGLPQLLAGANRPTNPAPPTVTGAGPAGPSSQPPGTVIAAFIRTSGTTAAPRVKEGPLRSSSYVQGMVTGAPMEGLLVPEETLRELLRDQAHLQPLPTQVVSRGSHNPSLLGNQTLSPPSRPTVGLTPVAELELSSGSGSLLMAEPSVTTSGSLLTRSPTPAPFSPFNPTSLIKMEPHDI
# Chain of ETV1 (P50549 whole entry): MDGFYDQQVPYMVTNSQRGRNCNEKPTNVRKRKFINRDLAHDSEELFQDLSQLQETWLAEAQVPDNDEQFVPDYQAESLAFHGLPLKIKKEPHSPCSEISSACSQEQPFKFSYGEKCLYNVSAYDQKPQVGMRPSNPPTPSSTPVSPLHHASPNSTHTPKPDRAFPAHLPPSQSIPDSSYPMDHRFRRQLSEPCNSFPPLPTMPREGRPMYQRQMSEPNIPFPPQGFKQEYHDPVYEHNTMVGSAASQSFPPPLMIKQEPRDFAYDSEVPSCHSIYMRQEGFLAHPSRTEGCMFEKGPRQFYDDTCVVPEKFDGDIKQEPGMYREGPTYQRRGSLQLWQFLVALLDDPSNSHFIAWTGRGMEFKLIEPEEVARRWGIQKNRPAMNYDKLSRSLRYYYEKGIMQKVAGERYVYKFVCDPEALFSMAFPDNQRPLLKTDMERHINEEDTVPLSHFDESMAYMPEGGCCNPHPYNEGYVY
# Chain of HSF1 (Q00613 whole entry): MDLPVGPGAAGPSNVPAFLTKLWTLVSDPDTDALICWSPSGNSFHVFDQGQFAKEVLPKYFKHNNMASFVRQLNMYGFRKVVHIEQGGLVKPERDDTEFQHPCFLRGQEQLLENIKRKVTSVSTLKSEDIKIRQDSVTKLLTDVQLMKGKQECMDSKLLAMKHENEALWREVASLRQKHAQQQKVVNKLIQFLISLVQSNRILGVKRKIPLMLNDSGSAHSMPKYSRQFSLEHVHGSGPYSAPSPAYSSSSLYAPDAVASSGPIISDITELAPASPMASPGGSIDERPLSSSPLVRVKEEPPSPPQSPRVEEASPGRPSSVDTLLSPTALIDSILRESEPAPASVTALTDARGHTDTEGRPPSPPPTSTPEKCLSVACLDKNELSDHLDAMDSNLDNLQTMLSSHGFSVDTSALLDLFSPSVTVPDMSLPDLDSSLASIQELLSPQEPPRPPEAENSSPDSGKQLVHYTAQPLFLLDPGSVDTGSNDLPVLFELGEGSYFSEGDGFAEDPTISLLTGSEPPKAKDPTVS
# Chain of ETV5 (P41161 whole entry): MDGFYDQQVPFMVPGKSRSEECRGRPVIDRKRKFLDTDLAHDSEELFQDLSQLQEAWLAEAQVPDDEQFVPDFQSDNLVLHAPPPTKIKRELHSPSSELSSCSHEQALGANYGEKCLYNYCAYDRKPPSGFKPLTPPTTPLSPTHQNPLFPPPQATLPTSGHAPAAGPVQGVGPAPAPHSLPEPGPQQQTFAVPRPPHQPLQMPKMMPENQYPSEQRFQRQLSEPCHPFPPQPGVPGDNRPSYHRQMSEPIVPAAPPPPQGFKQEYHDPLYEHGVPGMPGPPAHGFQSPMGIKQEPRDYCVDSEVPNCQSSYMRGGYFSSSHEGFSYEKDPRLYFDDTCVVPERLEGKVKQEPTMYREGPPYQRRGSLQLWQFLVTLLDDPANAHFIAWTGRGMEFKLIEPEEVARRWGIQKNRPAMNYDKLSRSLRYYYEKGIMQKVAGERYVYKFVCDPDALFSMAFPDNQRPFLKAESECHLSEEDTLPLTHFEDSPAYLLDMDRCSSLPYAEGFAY
# Chain of CRX (O43186 whole entry): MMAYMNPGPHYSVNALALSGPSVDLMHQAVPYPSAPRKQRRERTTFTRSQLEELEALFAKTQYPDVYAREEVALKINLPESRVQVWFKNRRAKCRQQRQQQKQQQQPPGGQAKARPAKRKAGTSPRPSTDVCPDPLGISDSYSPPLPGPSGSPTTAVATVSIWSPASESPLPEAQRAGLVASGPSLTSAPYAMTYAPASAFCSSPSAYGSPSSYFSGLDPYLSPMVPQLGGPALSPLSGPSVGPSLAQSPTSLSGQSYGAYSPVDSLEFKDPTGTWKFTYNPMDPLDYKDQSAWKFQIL
sequence,measurement,setting,value
TCTCGC,binding signal,FEV,"1.64 fold enrichment (6-mer frequency, TF over GST control)"
same,binding signal,ETV5,"1.6 fold enrichment (6-mer frequency, TF over GST control)"
same,binding signal,HSF1,"2.5 fold enrichment (6-mer frequency, TF over GST control)"
same,binding signal,SPIC,"1.4 fold enrichment (6-mer frequency, TF over GST control)"
same,binding signal,ELF4,"1.75 fold enrichment (6-mer frequency, TF over GST control)"
same,binding signal,ELK4,"1.76 fold enrichment (6-mer frequency, TF over GST control)"
same,binding signal,ETV2,"1.96 fold enrichment (6-mer frequency, TF over GST control)"
same,binding signal,ELF3,"1.88 fold enrichment (6-mer frequency, TF over GST control)"
same,binding signal,CRX,"1.84 fold enrichment (6-mer frequency, TF over GST control)"
same,binding signal,ETV1,"1.75 fold enrichment (6-mer frequency, TF over GST control)"
same,binding signal,ERF,"1.75 fold enrichment (6-mer frequency, TF over GST control)"
same,binding signal,ETV3L,"1.81 fold enrichment (6-mer frequency, TF over GST control)"
same,binding signal,ETS2,"1.91 fold enrichment (6-mer frequency, TF over GST control)"
same,binding signal,SPDEF,"1.63 fold enrichment (6-mer frequency, TF over GST control)"
same,binding signal,ETV7,"1.68 fold enrichment (6-mer frequency, TF over GST control)"
same,binding signal,ELF5,"1.71 fold enrichment (6-mer frequency, TF over GST control)"
same,binding signal,ETV3,"1.79 fold enrichment (6-mer frequency, TF over GST control)"
same,binding signal,ETV6,"1.62 fold enrichment (6-mer frequency, TF over GST control)"
